Experimental findings from PubChem BioAssay (NCATS) are described below.

Inconclusive results are not listed. Where a call stands in place of a potency, no number is given. The source made the active and inactive calls. The call rests on the fitted dose curve; in most records, active means well fitted inhibition curve with a large enough effect; inconclusive means small, poorly fitted or top-dose-only effect; inactive means flat fitted curve, though single readings scatter.

Chain of Calcium and integrin-binding protein 1 (Homo sapiens) (Q99828 whole entry, looked up): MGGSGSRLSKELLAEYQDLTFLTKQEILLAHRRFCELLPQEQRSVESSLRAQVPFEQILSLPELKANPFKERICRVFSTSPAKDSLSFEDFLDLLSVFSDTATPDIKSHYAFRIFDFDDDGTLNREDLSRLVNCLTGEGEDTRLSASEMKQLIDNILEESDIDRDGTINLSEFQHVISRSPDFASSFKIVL

In the assay the target is Calcium and integrin-binding protein 1 (Homo sapiens) (UniProt Q99828). Put plainly: Primary qHTS for Identification of Calcium Integrin Binding Protein 1 (CIB1) Competitor (AID 1508620).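 Further: GST tagged CIB1 binding a fluorescein labelled alphaIIb integrin peptide tracer; top concentration of the series differs between compounds.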 The following applies: CIB1-GST / FITC-alphaIIb peptide fluorescence polarization; series mostly up to 114 µM. An outline of the steps:
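Fluorescence polarization competition: CIB1-GST (1 uM final) preincubated with compound 15 min at room temperature, then FITC-labeled alphaIIb peptide (100 nM final) added for another 15 min. Polarization read at Ex 480/Em 540.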
For orientation: Quantitative high-throughput screening tests each substance at several concentrations.
Consider `O=C(O)c1ccc2c(c1)C(=O)N([C@H](Cc1ccc(O)c(O)c1)C(=O)O)C2=O`, for which the Potency result is “inactive”. The value for `CCn1cnc2c(Nc3ccc(Cc4cccnc4)cc3)nc(C#N)nc21` was “inactive”; that for `Cc1cc(C)nc(NC(=S)N2CCN(c3ccc4c(c3)OCO4)CC2)c1` was “inactive”. Turning to `COc1ccc(C(=O)N(Cc2ccccc2)Cc2ccccc2)c(O)c1`, the Potency result was “inactive”. Next, `Cc1cc(C)nc(NC(=S)N2CCN(Cc3c(F)cccc3Cl)CC2)c1`: “inactive”; `O=C1Nc2ccccc2C1Cc1cc(Cl)c(O)c(Cl)c1` (configuration not stated): “inactive”; `Cc1cnc(-c2ccccc2C2CC2)nc1NCc1ccc(-c2cccnc2)cc1`: “inactive”. For the molecule `COc1ccc(C2Nc3ccccc3C(=O)N2Cc2ccccc2)cc1COc1ccc(C)cc1` (configuration not stated), the Potency result is “inactive”. Next, `Cc1cc2c(s1)c1cnn(Cc3c(F)cccc3C(F)(F)F)c(=O)c1n2C`: “inactive”. Take `O=C(OCC#CCSc1nnc(-c2cccc3ccccc23)o1)c1csc2ccccc12`: the Potency result was “inactive”.

Turning to `CCOc1cc(CCNC(=O)c2cc3sccc3n2Cc2ccccc2)cc(F)c1OCC`, the Potency result is “inactive”.

`CC(Nc1ncnc2ccc(-c3ccc4c(c3)OCO4)cc12)c1ccco1` (configuration not stated): the Potency entry was “inactive”. Next, `CC(=O)NC(c1cc(F)c2cccnc2c1O)C(C)C` (configuration not stated): “inactive”; `COc1ccc(-c2ccc3nnc(-c4ccccc4OC)n3n2)cc1OC`: “inactive”; `CCc1nnc2sc(-c3ccc(C)c(NC(=O)c4ccc(-c5cccc(Cl)c5)o4)c3)nn12`: “inactive”. Next, `O=C(Cc1ccc(Cl)c(Cl)c1)Nc1ccc(S(=O)(=O)Nc2ccccc2)cc1`: “inactive”; `CC(C)(C)OC(=O)Cc1nnc(C(C(=O)OCc2ccccc2)c2ccccc2)o1` (configuration not stated): “inactive”.
